Source: PubChem BioAssay
D3 antag = blocks the human D3 dopamine receptor | P35462 | D3R cells, DiscoveRx beta-arrestin luminescence, antagonist mode; active compounds read low | 2.5% of 360,000 active | max response, negative = inhibition, %; in the data active = max response below about -50%; inconclusive = no clear call, values can overlap the other calls; note: % is set by controls: 0 for no effect and ±100 for the full control effect
Target sequence (P35462 whole entry, looked up): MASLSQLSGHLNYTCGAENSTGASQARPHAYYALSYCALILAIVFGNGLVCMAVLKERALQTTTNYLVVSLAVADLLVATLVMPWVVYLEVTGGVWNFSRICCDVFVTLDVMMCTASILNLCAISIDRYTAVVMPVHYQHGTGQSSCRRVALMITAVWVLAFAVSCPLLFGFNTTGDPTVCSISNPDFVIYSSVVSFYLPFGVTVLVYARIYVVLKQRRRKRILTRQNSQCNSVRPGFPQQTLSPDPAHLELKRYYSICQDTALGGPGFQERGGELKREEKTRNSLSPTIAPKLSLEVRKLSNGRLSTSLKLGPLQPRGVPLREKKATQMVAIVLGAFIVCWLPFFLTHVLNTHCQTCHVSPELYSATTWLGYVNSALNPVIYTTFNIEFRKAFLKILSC
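Cells expressing the human receptor were seeded at 1500 cells/well, incubated overnight at 37 degrees C in 5% CO2, then exposed to library compounds with dopamine controls for 90 minutes at 37 degrees C before luminescent detection.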
ATXN viability = viability counter-screen for ATXN expression inhibitors; S2 cells (HEK-293 line with an ATXN2-luciferase reporter) viability, CellTiter-Fluor protease fluorescence, 24 h; Potency, µM (series often up to 56.7 µM), usual class: cytotoxic; 0.49% of 400,000 active; AID 651635; note: potency is the fitted concentration of half-maximal effect; nearly all actives have a fitted effect of over 40% in size
TGFb inhibitor = inhibitors of TGF-b signaling; HepG2 CAGA-GFP TGF-b/SMAD3 reporter, GFP fluorescence, 18 h; TGF-beta stimulated, 500 pg/mL final; Potency, µM (top dose mostly 46.1 µM), without a hit: at the highest dose activity, negative = inhibition, hits mostly inhibitors; 1.2% of 410,000 active; AID 588855; note: potency is the fitted concentration of half-maximal effect; % is set by controls: 0 for no effect and ±100 for the full control effect; nearly all actives have a fitted effect of over 65% in size
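Read-out: total well GFP (ex488/em500-530) summed from mean per-cell fluorescence. Cells: HEPG2 CAGA-GFP, 1% FBS DMEM, 18 h at 37 degrees C with 500 pg/mL final TGF-beta. Unstimulated wells served as the full-inhibition control; stimulated DMSO wells = 0%.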
HepG2 viability = HepG2 cytotoxicity, counter-screen for TGF-b inhibitors; HepG2 CAGA-GFP viability, ATP luminescence, 18 h; Potency, µM (series often up to 46.1 µM), inactives show at the highest dose activity change, negative = cytotoxicity, usual class: cytotoxic; 0.76% of 410,000 active; AID 588856; note: potency is the fitted concentration of half-maximal effect
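HepG2 CAGA-GFP cells (1000/well, DMEM with 1% FBS) received compound, then TGF-beta at 500 pg/mL final, and were incubated 18 hours at 37 degrees C. Viability was read by CellTiter-Glo luminescence. Media-only wells were set as complete cell-killing and DMSO as no toxicity.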
D3 ag = D3 dopamine receptor (human) agonism | 0.58% of 410,000 active | D3R DiscoveRx beta-arrestin cells, luminescence, 90 min | max activation, % | P35462; in the data active = max activation above about 30%; note: 0% is about no effect
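Agonist-mode cell screen: cells plated at 1500/well and incubated overnight at 37 °C, then exposed to library compounds for 90 min at 37 °C. Detection reagent was added for 30–60 min at room temperature, and luminescence was read.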
ATXN2 expr inh = inhibitors of ATXN2 expression | HEK-293 ATXN2-luciferase reporter, luminescence, 24 h | 0.72% of 360,000 active | Potency, µM (titrated, usually from 57 µM), without a hit: top-dose activity change, negative = inhibition, most hits filed as inhibitors; note: potency is the fitted concentration of half-maximal effect; % is set by controls: 0 for no effect and ±100 for the full control effect; nearly all actives have a fitted effect of over 55% in size
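qHTS (up to 57 uM final) was run with 24 h compound exposure of reporter cells at 37 °C. Each well was multiplexed: SteadyGlo luminescence measured ATXN2-luciferase expression after a fluorogenic Gly-Phe-AFC viability readout (25 uM final).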
Active calls of the source: *; i = inactive; ? = inconclusive; . = not tested or not shown; [ ] = remark or other dose. Hits are enriched below; roughly 4.7% of the tested compounds scored in any of these assays. Unless noted, calls come from the whole dose curve; as a rule, active = well fitted curve in the direction sought with a large enough effect; inconclusive = small, poorly fitted or top-dose-only effect, or another doubt; inactive = no such curve, though single readings can be large; an effect the other way counts as inactive or inconclusive.

SMILES	D3 antag	ATXN viability	TGFb inhibitor	HepG2 viability	D3 ag	ATXN2 expr inh
CC(C)CN1CCN(Cc2ccc(Oc3ncccn3)cc2)CC1CCO (stereo unspecified)	-10	i	-6%	-5%	-14	-13%
CC(COc1ccccc1)N1CCC(CO)(CCc2ccccc2)CC1 (stereo unspecified)	-62*	i	-6%	-18%	2	-12%
COC(=O)C1=C(C)N(Cc2ccccc2)C(=O)N[C@H]1c1cccc(C(F)(F)F)c1	1	i	?	-8%	-10	-10%
CN(C)CCNc1nc(-c2ccccc2)nnc1C(F)(F)F	-51*	i	11%	-10%	3	1%
Cc1cc(C)c(C(=O)NCc2nc(-c3cccc(NC(=O)C4CCCN(C)C4)c3)oc2C)[nH]1 (stereo unspecified)	.	i	.	.	.	.
COC(=O)[C@@H]1CCCN1Cc1ccc2c(c1)CN(Cc1nccs1)CCO2	.	i	.	.	.	.
COc1ccccc1N1CCN(CC(O)COc2ccc(C)c(C)c2)CC1 (stereo unspecified)	-101*	i	?	-17%	-21	-18%
COc1cc(CN2CCC3(CC2)CC3C(=O)Nc2ccc3sc(C)nc3c2)ccc1F (stereo unspecified)	.	i	.	.	.	.
C/C=C/c1c(F)c(F)c(Oc2ccc(C(=O)O)cc2)c(F)c1F	-12	?	3%	-14%	31*	12%
CCOC(=O)c1c(C)[nH]c(C(=O)OCc2csc(CC(=O)Nc3ccccc3C)n2)c1C	8	i	0%	-44%	36*	8%
Cc1cc(C)cc(NS(=O)(=O)c2ccc(NC(=S)NC(=O)c3cccs3)cc2)c1	-84*	i	?	-18%	-18	?
S=C(NCCC(c1ccccc1)c1ccccc1)Nc1ccccc1Cl	68	i	?	-48%	-16	-6%
COc1ccc(C(=O)N2CCC(N3CCN(c4ccccc4)CC3)CC2)cc1OC	?	i	1%	-7%	3	-11%
O=C1c2ccccc2S(=O)(=O)c2cc(C(=O)N3CCN(c4ccccc4)CC3)ccc21	4	i	1%	-21%	3	100%
O=C(Nc1ccc([N+](=O)[O-])cc1Cl)c1cc(Cl)cc(Cl)c1O	.	.	?	-50%	.	.
c1ccc(CCc2nnc3n2CCN(Cc2ccc4ccccc4n2)CC3)cc1	.	i	.	.	.	.
COC1[C@@H](O[C@@H]2O[C@H](C)[C@@H](O[C@H]3C[C@@](C)(O)[C@H](OC(=O)CC(C)C)[C@H](C)O3)[C@H](N(C)C)[C@H]2O)[C@@H](CC=O)C[C@@H](C)[C@@H](O)/C=C/C=C/C[C@@H](C)OC(=O)C[C@H]1OC(C)=O (stereo partly specified)	.	i	.	.	6	.
Cc1ccc(S(=O)(=O)c2nc(S(=O)(=O)c3ccccc3)sc2N2CCN(C)CC2)cc1	-86*	i	-10%	13%	-20	-4%
Cc1ccccc1C(=O)NC(C)c1nnc2n1CCN(Cc1ccc(F)cc1)CC2 (stereo unspecified)	.	i	.	.	.	.
O=C(NNc1c2ccccc2nc2ccccc12)c1ccc(O)cc1	-64*	?	-1%	-2%	-7	-19%
COC(=O)c1ccc(NC(=O)CCc2c(C)nc3c(c(C)nn3C(C)(C)C)c2C)cc1	.	i	16µM*	-47%	22	13%
O=S(=O)(NCCc1csc2nc(-c3ccccc3)nn12)c1cc(F)ccc1F	.	.	?	-2%	5	.
Cn1c(SCC(=O)N2CCCCC2)nc2c([nH]c3ccccc32)c1=O	-3	i	3%	0%	-2	-4%
CCCCCCCCCCS(=O)(=O)N/N=C/c1ccc(O)cc1	-20	i	13µM*	-94%	-5	-31%
O=C(Nc1nnc(C2CC2)s1)c1ccc(Cl)c(S(=O)(=O)N2CCc3ccccc3C2)c1	0	i	?	-30%	41*	-18%
SMILES	D3 antag	ATXN viability	TGFb inhibitor	HepG2 viability	D3 ag	ATXN2 expr inh
COc1ccc(NC(=O)CSc2nc(-c3ccco3)cc(C(F)(F)F)n2)cc1	.	?	4%	-7%	5	3%
COC1=CC(=O)C=C(OC)C1(O)CC(C)=O	-56*	i	-10%	-8%	0	?
Cc1ccnc(NC(=O)c2ccc([N+](=O)[O-])s2)c1	-11	i	13µM*	-104%	-1	-33%
COc1cccc(C(=O)C2CCCN(Cc3cn[nH]c3C3CCCCC3)C2)c1 (stereo unspecified)	-86*	i	-13%	-20%	-16	-15%
CCC(=O)Nc1nnc(-c2cccs2)s1	11	i	4%	3%	-3	35%[11.3 µM]
CCn1nc(C)cc1-c1nnc(SCC(=O)Nc2ccccc2)n1CCCOC	4	i	0%	-7%	0	-18%
COC(=O)c1c(-c2cc(OC)cc(OC)c2)sc2ccc(OC)cc12	10	i	21%	-5%	62*	2%
C=CCNC(=O)c1onc(CSc2ccc(F)cc2)c1C(=O)NCC=C	-3	i	1%	-9%	-2	-13%
Cc1ccc(SC/C(O)=C(\C#N)c2nc3ccccc3s2)cc1	15	i	25µM*	-23%	8	16%
c1ccc2c(Nc3nc(-c4ccncc4)nc4ccccc34)cccc2c1	16	i	-16%	-64%	9	-23%
CCCNC(=O)C1(C)CCN(Cc2cccc(OC(=O)c3ccccc3)c2)C1 (stereo unspecified)	-79*	i	-13%	0%	-16	2%
CCc1ccccc1S(=O)(=O)Cc1ccc(C(=O)NCc2ccc(Cl)cc2)o1	.	?	?	-32%	4	?
CCN(CC)CC#CCC(O)(c1ccccc1)c1ccccc1	-79*	i	1%	-44%	-19	-30%
COc1cc(C(=O)OC(COCCC(C)C)CN2CCOCC2)cc(OC)c1OC (stereo unspecified)	.	i	.	.	3	1%
COc1ccc(NC(=O)C2CCN(c3cc(C)nc4c(-c5ccc(Cl)cc5)c(C)nn34)CC2)cc1	.	i	-3%	-14%	4	5%
CC(C)(C)n1ncc2c(=O)n(Cc3c(Cl)cccc3Cl)cnc21	.	.	-2%	-24%	.	.
NC(=O)C1CCN(C2=C(NS(=O)(=O)c3ccccc3)C(=O)c3ccccc3C2=O)CC1	-26	i	?	-40%	-2	-11%
COc1ccc([N+](=O)[O-])c(S(=O)(=O)c2ccc(Cl)cc2)n1	-95*	.	1.8µM*	0.63µM*	-10	?
Cc1cc(-c2nc(C)c(-c3nnc(SCC(=O)Nc4cc(Cl)cc(Cl)c4)n3C)s2)no1	-2	i	7%	-167%	-1	-13%
O=C(CCN1CCN(c2ccccc2)CC1)N/N=C/c1ccccc1O	-67*	i	?	1%	-33	27µM*
Cc1ccc(-c2cc(C(=O)N/N=C/c3c[nH]c4ccccc34)n[nH]2)o1	-2	?	36%	-8%	-5	.
CCCCC[C@H]1CN(CCCC)C(=O)[C@@H]1CC(=O)NCc1ccc(OC)cc1	18	i	?	-19%	2	-21%
COc1ccc(C2C(C#N)=C3NC(=O)c4c(sc5c4CCCCC5)N3C3=C2C(=O)CC(C)(C)C3)cc1 (stereo unspecified)	-87*	?	2%	-14%	-12	27%
CN1CCN(C2=C(Cl)C(=O)C(c3cnc(N4CCCCC4)s3)=C(Cl)C2=O)CC1	-2	25µM*	?	-32%	-2	?
